Assay results as given in article PMC7862700, “An all-to-all approach to the identification of sequence-specific readers for epigenetic DNA modifications on cytosine”.

Experiments:
Assay in all cases: DAPPL (digital affinity profiling via proximity ligation, sequencing); 10 mM Tris-HCl pH 7.5, 50 mM NaCl, 1 mM DTT, 4% glycerol, room temperature, 30 min; GST-TFs on glutathione beads, 16-mer random dsDNA library, 0.1% formaldehyde crosslink after washing; high values mean tight binding
FLI1 = target: T1, FLI1 (Homo sapiens, UniProt Q01543 1-452); conditions: protein: recombinant; tags: N-terminal GST; dsDNA, one strand shown
T1 sequence: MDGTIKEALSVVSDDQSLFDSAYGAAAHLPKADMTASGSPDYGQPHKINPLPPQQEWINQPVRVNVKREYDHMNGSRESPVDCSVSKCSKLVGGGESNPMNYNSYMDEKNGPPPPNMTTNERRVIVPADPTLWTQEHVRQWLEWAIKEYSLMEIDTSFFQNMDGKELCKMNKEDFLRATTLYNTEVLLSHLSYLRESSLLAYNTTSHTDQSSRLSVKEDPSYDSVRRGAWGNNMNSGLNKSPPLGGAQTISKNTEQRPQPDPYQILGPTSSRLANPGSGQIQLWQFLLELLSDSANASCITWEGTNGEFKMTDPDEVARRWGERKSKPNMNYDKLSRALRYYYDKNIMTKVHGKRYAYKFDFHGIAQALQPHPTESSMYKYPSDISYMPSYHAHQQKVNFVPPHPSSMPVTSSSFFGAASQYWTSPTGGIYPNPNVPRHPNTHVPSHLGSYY
Summary of the method: (§1)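 Binding signal is given per hexamer as its read frequency for a factor divided by its frequency in the tag-only sample. GST-fused human transcription factors were expressed in yeast, captured on glutathione beads, barcoded with DNA and pooled with that sample, then incubated with 200 nmole of a 16-mer random double-stranded DNA library in Tris/NaCl/DTT/glycerol buffer for 30 min at room temperature. The pools were then washed, crosslinked, proximity-ligated, amplified by PCR and sequenced on an Illumina NextSeq500.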

ELK1 = target: T2, ELK1 (Homo sapiens, UniProt P19419 1-428); conditions: protein: recombinant; tags: N-terminal GST; dsDNA, one strand shown
T2 sequence: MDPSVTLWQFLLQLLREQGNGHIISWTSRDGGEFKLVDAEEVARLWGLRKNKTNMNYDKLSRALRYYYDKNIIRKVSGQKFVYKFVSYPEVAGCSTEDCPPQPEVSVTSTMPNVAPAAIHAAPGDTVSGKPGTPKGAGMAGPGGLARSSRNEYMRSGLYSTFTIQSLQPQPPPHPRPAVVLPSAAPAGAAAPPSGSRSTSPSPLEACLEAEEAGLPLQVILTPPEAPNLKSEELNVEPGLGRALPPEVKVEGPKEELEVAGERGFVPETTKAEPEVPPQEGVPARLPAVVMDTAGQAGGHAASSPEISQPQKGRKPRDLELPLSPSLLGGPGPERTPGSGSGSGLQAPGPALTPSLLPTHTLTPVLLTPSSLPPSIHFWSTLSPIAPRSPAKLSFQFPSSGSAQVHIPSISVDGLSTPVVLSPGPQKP
Summary of the method: as §1

GABPA = target: T3, GABPA (Homo sapiens, UniProt Q06546 1-454); conditions: protein: recombinant; tags: N-terminal GST; dsDNA, one strand shown
T3 sequence: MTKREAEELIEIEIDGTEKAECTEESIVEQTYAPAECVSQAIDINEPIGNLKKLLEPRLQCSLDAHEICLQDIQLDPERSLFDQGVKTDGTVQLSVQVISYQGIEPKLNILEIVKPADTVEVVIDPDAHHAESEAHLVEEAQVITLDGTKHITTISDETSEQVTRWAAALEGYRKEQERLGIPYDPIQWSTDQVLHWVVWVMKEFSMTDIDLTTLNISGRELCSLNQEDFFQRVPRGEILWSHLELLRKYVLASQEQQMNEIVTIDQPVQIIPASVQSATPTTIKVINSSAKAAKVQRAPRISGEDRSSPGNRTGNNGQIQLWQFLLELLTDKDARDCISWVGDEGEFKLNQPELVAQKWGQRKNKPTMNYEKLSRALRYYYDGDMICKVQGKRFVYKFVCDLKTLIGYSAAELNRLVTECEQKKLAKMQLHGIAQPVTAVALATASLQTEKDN
Summary of the method: as §1

ERG = target: T4, ERG (Homo sapiens, UniProt P11308 1-479); conditions: protein: recombinant; tags: N-terminal GST; dsDNA, one strand shown
T4 sequence: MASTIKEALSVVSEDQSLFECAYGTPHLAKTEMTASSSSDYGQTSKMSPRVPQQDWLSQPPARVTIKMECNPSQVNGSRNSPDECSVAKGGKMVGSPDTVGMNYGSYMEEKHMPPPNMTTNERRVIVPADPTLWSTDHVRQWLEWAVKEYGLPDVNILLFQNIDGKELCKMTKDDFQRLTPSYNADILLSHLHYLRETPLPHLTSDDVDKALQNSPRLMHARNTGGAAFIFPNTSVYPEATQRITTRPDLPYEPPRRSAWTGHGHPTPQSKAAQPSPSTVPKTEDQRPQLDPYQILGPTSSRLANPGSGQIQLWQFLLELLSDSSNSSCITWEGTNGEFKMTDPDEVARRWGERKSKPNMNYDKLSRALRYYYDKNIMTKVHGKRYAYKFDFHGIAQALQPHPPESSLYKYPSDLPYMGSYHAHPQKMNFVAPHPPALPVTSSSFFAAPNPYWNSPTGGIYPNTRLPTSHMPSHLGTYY
Summary of the method: as §1

ELF1 = ELF1 (Homo sapiens, UniProt P32519 1-619); conditions: protein: recombinant; tags: N-terminal GST; dsDNA, one strand shown
Sequence of ELF1 (P32519 whole entry): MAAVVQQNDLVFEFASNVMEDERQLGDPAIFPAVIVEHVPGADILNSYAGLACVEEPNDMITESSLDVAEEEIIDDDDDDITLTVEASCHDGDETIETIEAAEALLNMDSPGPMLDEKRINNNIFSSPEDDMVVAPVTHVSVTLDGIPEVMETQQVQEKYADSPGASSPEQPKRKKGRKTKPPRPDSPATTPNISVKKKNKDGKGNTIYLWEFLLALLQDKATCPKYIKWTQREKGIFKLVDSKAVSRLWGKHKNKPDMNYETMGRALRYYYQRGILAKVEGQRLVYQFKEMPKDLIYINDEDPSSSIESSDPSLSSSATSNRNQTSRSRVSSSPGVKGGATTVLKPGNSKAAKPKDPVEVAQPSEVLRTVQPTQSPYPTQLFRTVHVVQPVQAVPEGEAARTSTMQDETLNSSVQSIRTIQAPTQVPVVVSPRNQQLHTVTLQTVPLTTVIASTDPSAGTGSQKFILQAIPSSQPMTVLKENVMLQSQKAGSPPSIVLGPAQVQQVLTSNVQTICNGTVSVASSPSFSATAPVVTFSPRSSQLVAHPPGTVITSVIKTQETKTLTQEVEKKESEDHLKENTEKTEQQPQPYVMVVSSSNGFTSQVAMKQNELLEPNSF
Summary of the method: as §1

EHF = target: T5, EHF (Homo sapiens, UniProt Q9NZC4 1-300); conditions: protein: recombinant; tags: N-terminal GST; dsDNA, one strand shown
T5 sequence: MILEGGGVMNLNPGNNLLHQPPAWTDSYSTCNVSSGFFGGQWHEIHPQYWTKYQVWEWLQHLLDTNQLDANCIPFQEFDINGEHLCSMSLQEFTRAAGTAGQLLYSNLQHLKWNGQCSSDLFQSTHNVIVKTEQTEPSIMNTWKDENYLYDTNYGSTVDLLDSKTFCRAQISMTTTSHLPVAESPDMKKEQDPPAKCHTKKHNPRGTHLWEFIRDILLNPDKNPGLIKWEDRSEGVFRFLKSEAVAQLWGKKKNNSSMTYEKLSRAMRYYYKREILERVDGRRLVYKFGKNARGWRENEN
Summary of the method: as §1

SPI1 = SPI1 (Homo sapiens, UniProt P17947 1-270); conditions: protein: recombinant; tags: N-terminal GST; dsDNA, one strand shown
Summary of the method: as §1

SPIB = SPIB (Homo sapiens, UniProt Q01892 1-262); conditions: protein: recombinant; tags: N-terminal GST; dsDNA, one strand shown
Sequence of SPIB (Q01892 whole entry): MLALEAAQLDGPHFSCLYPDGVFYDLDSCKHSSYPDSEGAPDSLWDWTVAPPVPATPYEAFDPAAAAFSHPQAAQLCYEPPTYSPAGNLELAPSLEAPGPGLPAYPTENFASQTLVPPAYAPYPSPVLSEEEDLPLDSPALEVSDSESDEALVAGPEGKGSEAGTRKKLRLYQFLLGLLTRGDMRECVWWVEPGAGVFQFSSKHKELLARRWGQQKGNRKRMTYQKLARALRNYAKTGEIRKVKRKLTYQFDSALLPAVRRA
Summary of the method: as §1

ELK3 = target: T6, ELK3 (Homo sapiens, UniProt P41970 1-407); conditions: protein: recombinant; tags: N-terminal GST; dsDNA, one strand shown
T6 sequence: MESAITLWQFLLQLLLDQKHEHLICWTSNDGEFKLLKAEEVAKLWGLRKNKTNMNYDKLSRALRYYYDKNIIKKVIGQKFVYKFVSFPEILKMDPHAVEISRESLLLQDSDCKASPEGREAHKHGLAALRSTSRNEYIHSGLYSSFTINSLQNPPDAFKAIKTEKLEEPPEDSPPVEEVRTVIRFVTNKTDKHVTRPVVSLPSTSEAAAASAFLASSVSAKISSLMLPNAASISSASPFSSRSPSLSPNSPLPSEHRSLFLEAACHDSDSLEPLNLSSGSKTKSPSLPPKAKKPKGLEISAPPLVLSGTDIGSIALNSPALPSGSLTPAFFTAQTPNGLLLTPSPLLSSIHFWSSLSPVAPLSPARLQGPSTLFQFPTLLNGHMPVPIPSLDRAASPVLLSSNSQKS
Summary of the method: as §1

FEV = target: T7, FEV (Homo sapiens, UniProt Q99581 1-238); conditions: protein: recombinant; tags: N-terminal GST; dsDNA, one strand shown
T7 sequence: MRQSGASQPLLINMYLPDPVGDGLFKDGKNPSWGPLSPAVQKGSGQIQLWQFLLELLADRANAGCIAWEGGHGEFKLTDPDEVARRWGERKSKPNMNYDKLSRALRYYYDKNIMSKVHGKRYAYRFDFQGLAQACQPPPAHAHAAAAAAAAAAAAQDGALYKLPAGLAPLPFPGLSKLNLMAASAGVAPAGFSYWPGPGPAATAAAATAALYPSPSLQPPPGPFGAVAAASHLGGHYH
Summary of the method: as §1

ETV5 = ETV5 (Homo sapiens, UniProt P41161 1-510); conditions: protein: recombinant; tags: N-terminal GST; dsDNA, one strand shown
Sequence of ETV5 (P41161 whole entry): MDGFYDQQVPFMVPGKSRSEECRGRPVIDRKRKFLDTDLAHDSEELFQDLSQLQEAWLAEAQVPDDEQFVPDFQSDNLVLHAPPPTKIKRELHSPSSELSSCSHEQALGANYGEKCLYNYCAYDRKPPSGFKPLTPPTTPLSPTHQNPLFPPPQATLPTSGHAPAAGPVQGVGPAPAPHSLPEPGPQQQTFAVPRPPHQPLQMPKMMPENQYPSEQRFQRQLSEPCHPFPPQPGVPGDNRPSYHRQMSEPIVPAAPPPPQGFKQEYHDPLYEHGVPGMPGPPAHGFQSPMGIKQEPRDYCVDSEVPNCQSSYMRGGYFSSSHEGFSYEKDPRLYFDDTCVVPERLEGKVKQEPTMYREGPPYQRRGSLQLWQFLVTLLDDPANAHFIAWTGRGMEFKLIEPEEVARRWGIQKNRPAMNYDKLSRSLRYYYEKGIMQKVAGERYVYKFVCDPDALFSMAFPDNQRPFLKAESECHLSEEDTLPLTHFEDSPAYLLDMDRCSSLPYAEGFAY
Summary of the method: as §1

HSF1 = HSF1 (Homo sapiens, UniProt Q00613 1-529); conditions: protein: recombinant; tags: N-terminal GST; chain copies: 3; dsDNA, one strand shown
Sequence of HSF1 (Q00613 whole entry): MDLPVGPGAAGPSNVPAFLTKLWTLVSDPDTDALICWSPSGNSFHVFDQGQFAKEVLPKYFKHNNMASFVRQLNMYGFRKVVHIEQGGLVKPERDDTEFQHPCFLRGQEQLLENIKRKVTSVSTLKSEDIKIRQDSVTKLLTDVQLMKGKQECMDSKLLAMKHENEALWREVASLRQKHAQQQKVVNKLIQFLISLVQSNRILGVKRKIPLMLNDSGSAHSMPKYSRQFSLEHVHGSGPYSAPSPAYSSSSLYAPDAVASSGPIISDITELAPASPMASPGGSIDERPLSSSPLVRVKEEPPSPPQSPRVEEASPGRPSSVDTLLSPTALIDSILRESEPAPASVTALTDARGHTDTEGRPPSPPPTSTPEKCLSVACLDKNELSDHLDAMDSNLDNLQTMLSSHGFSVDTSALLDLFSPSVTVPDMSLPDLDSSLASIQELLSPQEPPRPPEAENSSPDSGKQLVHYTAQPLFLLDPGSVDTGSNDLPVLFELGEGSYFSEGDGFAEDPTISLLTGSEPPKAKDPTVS
Summary of the method: as §1

SPIC = target: T8, SPIC (Homo sapiens, UniProt Q8N5J4 1-248); conditions: protein: recombinant; tags: N-terminal GST; dsDNA, one strand shown
T8 sequence: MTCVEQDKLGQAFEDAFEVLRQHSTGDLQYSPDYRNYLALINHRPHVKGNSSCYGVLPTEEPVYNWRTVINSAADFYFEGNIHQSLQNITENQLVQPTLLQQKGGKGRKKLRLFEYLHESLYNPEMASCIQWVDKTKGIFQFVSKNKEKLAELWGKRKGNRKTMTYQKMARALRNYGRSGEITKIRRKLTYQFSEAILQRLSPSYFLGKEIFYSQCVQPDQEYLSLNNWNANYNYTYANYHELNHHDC
Summary of the method: as §1

ELF4 = ELF4 (Homo sapiens, UniProt Q99607 1-663); conditions: protein: recombinant; tags: N-terminal GST; dsDNA, one strand shown
Sequence of ELF4 (Q99607 whole entry): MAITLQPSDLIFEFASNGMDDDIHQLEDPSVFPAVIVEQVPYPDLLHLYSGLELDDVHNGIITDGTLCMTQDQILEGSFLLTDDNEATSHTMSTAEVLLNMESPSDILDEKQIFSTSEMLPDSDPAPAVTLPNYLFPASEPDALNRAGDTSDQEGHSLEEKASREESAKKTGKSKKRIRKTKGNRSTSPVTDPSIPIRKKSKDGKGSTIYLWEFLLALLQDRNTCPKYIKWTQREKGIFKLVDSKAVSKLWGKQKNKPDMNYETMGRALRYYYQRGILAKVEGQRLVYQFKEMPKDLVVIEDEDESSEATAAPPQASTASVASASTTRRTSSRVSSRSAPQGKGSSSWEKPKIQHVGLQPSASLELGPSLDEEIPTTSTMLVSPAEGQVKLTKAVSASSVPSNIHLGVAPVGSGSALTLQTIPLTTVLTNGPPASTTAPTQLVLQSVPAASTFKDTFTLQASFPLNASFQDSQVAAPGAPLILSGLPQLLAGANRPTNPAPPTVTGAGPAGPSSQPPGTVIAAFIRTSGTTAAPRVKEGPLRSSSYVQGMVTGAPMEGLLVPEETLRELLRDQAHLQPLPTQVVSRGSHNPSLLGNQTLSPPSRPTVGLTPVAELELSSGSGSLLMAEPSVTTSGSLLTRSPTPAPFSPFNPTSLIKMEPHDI
Summary of the method: as §1

ELK4 = target: T9, ELK4 (Homo sapiens, UniProt P28324-2 1-405); conditions: protein: recombinant; tags: N-terminal GST; dsDNA, one strand shown
T9 sequence: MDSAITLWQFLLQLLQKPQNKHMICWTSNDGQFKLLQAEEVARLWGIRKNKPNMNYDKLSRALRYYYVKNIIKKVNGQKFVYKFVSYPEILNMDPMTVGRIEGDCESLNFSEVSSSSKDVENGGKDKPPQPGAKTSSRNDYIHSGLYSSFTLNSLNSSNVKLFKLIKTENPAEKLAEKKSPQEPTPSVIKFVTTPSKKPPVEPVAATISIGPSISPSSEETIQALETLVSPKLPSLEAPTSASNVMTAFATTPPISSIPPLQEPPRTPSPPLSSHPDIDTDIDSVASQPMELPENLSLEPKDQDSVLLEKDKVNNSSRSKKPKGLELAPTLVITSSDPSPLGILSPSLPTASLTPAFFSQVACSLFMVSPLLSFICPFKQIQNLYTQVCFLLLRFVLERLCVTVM
Summary of the method: as §1

ETV2 = target: T10, ETV2 (Homo sapiens, UniProt O00321 1-342); conditions: protein: recombinant; tags: N-terminal GST; dsDNA, one strand shown
T10 sequence: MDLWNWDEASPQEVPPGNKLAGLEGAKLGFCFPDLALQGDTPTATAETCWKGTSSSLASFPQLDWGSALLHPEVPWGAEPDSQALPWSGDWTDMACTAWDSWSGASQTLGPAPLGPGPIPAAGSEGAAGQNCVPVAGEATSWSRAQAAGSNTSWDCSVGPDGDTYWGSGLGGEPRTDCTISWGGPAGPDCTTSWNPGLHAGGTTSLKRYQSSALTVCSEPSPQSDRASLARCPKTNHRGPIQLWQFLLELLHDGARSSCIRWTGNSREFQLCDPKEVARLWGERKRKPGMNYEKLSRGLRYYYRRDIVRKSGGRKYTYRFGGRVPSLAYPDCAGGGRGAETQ
Summary of the method: as §1

ELF3 = target: T11, ELF3 (Homo sapiens, UniProt P78545 1-371); conditions: protein: recombinant; tags: N-terminal GST; dsDNA, one strand shown
T11 sequence: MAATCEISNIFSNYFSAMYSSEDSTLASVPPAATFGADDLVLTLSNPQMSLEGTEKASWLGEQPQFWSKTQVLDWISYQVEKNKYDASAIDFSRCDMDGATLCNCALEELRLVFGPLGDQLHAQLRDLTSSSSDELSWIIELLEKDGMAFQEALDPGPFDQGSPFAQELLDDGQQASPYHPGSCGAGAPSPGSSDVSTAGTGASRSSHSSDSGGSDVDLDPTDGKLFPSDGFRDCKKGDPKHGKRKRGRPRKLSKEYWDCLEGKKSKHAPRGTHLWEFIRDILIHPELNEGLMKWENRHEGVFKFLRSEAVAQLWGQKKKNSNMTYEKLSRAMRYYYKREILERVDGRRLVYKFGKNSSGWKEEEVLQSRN
Summary of the method: as §1

CRX = CRX (Homo sapiens, UniProt O43186 1-299); conditions: protein: recombinant; tags: N-terminal GST; dsDNA, one strand shown
Sequence of CRX (O43186 whole entry): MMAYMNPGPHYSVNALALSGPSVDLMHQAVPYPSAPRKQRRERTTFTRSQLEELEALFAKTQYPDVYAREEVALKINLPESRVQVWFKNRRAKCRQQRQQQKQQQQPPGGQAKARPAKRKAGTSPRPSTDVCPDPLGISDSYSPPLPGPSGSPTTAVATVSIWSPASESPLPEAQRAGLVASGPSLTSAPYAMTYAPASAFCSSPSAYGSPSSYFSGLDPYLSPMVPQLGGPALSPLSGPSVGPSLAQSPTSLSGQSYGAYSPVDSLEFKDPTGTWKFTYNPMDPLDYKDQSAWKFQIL
Summary of the method: as §1

ETV1 = ETV1 (Homo sapiens, UniProt P50549 1-477); conditions: protein: recombinant; tags: N-terminal GST; dsDNA, one strand shown
Sequence of ETV1 (P50549 whole entry): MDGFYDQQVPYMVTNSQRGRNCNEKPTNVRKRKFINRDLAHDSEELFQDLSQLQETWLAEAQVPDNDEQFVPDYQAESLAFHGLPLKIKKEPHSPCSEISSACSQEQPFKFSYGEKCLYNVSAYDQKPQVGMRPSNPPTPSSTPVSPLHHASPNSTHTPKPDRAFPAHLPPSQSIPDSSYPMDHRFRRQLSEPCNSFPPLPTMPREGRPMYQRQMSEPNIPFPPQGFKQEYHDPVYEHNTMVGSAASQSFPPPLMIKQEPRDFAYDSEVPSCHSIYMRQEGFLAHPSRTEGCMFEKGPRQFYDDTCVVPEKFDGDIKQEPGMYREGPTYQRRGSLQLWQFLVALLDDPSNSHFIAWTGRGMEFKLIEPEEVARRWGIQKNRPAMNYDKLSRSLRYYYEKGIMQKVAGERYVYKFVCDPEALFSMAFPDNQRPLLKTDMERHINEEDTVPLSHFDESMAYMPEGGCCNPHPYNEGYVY
Summary of the method: as §1

## CCCCAA
FLI1
  binding signal: 1.1 fold enrichment (6-mer frequency, TF over GST control)
ELK1
  binding signal: 1.16 fold enrichment (6-mer frequency, TF over GST control)
GABPA
  binding signal: 1.16 fold enrichment (6-mer frequency, TF over GST control)
ERG
  binding signal: 1.18 fold enrichment (6-mer frequency, TF over GST control)
ELF1
  binding signal: 1.19 fold enrichment (6-mer frequency, TF over GST control)
EHF
  binding signal: 1.23 fold enrichment (6-mer frequency, TF over GST control)
SPI1
  binding signal: 1.2 fold enrichment (6-mer frequency, TF over GST control)
SPIB
  binding signal: 1.07 fold enrichment (6-mer frequency, TF over GST control)
ELK3
  binding signal: 1.09 fold enrichment (6-mer frequency, TF over GST control)
FEV
  binding signal: 1.16 fold enrichment (6-mer frequency, TF over GST control)
ETV5
  binding signal: 1.12 fold enrichment (6-mer frequency, TF over GST control)
HSF1
  binding signal: 1.06 fold enrichment (6-mer frequency, TF over GST control)
SPIC
  binding signal: 1.06 fold enrichment (6-mer frequency, TF over GST control)
ELF4
  binding signal: 1.21 fold enrichment (6-mer frequency, TF over GST control)
ELK4
  binding signal: 1.16 fold enrichment (6-mer frequency, TF over GST control)
ETV2
  binding signal: 1.15 fold enrichment (6-mer frequency, TF over GST control)
ELF3
  binding signal: 1.24 fold enrichment (6-mer frequency, TF over GST control)
CRX
  binding signal: 1.05 fold enrichment (6-mer frequency, TF over GST control)
ETV1
  binding signal: 1.15 fold enrichment (6-mer frequency, TF over GST control)
